A selection: hits, their analogues and other compounds. The true share with any hit is near 18%.
TDP1 inh: inhibitors of human tyrosyl-DNA phosphodiesterase TDP1 | Q9NUW8 | recombinant TDP1, AlphaScreen DNA substrate cleavage | Potency, µM (highest dose often 130 µM), for the others: top-dose activity change, negative = inhibition, hits mostly inhibitors | hit rate 0.28% among 350,000 | AID 485290; also: potency is read from the fitted curve at half-maximal effect; % is scaled to controls: 0 for no effect and ±100 for the full control effect; nearly all actives have a fitted effect of over 40% in size
Target sequence (Q9NUW8 whole entry, looked up): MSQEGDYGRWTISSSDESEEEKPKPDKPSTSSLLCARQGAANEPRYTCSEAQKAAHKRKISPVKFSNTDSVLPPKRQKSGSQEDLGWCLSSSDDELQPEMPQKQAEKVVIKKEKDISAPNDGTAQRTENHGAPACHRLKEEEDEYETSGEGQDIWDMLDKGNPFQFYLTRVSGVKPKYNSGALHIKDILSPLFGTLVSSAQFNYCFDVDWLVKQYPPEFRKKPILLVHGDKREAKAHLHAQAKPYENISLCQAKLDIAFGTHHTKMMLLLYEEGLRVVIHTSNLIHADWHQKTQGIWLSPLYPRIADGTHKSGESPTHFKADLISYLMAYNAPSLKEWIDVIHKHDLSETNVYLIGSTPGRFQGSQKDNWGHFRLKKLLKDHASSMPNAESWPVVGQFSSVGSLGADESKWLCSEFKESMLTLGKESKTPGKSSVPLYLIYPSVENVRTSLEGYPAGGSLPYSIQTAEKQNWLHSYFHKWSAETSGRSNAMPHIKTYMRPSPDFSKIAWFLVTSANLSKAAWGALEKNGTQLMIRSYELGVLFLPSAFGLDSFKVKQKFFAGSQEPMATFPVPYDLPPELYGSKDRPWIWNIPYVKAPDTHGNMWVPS
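AlphaScreen read-out: signal falls as enzyme removes the 3' tyrosine-FITC from a 5'-biotinylated DNA oligo (15 nM, 5 min, RT). Enzyme was E. coli-made recombinant Tdp1 at 1 nM, exposed to compound for 15 min beforehand; beads 10 ug/ml, 10 min.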
DT40 TDP1 CPT: DT40-hTDP1 cell growth loss with CPT | hit rate 12% among 420,000 | AID 686979 | chicken DT40 Tdp1-/-;hTDP1 cells + 20 nM CPT, ATP luminescence, 48 h | Potency, µM (titrated, usually from 46.2 µM), inactives show at the highest dose activity change, negative = growth inhibition, actives largely listed as inhibitors; also: potency is read from the fitted curve at half-maximal effect; % is scaled to controls: 0 for no effect and ±100 for the full control effect; nearly all actives have a fitted effect of over 55% in size
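Chicken DT40 Tdp1-/- cells stably complemented with human TDP1 were seeded at 400 cells/well in medium containing 20 nM camptothecin, exposed to pin-transferred compounds, and grown at 37 °C for at least 48 hr. Viability was read as ATP luminescence.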
IL-1B inflam inh: blocks inflammasome-driven IL-1 beta release | THP-1 LPS/ATP IL-1B secretion, AlphaLISA, 16 h; active compounds read low | activity change, % at 57.5 µM | hit rate 4.7% among 360,000; in the data active = activity change below about -50%; inconclusive = mostly about -30% to -49%; also: % is scaled to controls: 0 for no effect and ±100 for the full control effect
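THP-1 cells pretreated 1 hr with compounds (up to 57.5 uM final), then stimulated with LPS (250 ng/mL final) plus ATP (1.25 mM final); secreted IL-1B measured by AlphaLISA after 16 hr, decreased signal indicating inhibition.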
HepG2 viability: counter-screen for TGF-b inhibitors: cytotoxicity in HepG2 cells; HepG2 CAGA-GFP viability, ATP luminescence, 18 h; Potency, µM (highest dose often 46.1 µM), inactives show top-dose activity change, negative = cytotoxicity, actives largely listed as cytotoxic; hit rate 0.76% among 410,000; also: potency is read from the fitted curve at half-maximal effect
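CellTiter-Glo luminescence gave cytotoxicity after 18 hours at 37 degrees C. The cells were HepG2 CAGA-GFP in 1% FBS DMEM, stimulated with 500 pg/mL TGF-beta after compound addition. %Activity was normalised to no-cell wells (complete cell-killing) and DMSO (no toxicity), and curves were fitted and classified.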
DT40 TDP1 no CPT: qHTS for Inhibitors of human tyrosyl-DNA phosphodiesterase 1 (TDP1): qHTS in cells in absence of CPT | DT40 Tdp1-/- hTDP1 cells, no CPT, ATP luminescence, 48 h | Potency, µM (titrated, usually from 46.2 µM), for inactives: top-dose activity change, negative = growth inhibition, hits mostly inhibitors | hit rate 15% among 420,000; also: potency is read from the fitted curve at half-maximal effect; % is scaled to controls: 0 for no effect and ±100 for the full control effect; nearly all actives have a fitted effect of over 55% in size
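Growth of hTDP1-complemented DT40 Tdp1-knockout cells is measured by ATP luminescence after at least 48 hr compound exposure at 37 °C, with DMSO substituting for the 20 nM CPT used in the parallel screen.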
TGFb inhibitor: blocks TGF-b signaling | HepG2 CAGA-GFP TGF-b/SMAD3 reporter, GFP fluorescence, 18 h; TGF-beta stimulated, 500 pg/mL final | Potency, µM (top dose mostly 46.1 µM), without a hit: at the top dose activity, negative = inhibition, most hits filed as inhibitors | hit rate 1.2% among 410,000 | AID 588855; also: potency is read from the fitted curve at half-maximal effect; % is scaled to controls: 0 for no effect and ±100 for the full control effect; nearly all actives have a fitted effect of over 65% in size
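Using HEPG2 CAGA-GFP reporter cells at 1000 cells/well, we pinned test compounds, stimulated with recombinant TGF-beta (500 pg/mL final) and measured total well GFP after 18 h.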
Active calls of the source: *; [ ] = another dose, or the depositor's remark. Unless noted, calls follow the shape of the dose curve; as a rule, active = well fitted curve in the direction sought with a large enough effect; inconclusive = small, poorly fitted or top-dose-only effect, or another doubt; inactive = no such curve, though single readings can be large; an effect the other way counts as inactive or inconclusive.

Screening O=c1cc(Cc2nnc(SCc3ccccc3)n2-c2ccc(Cl)cc2)[nH]c(=O)[nH]1 returned TDP1 inh 1%, DT40 TDP1 CPT -3%, IL-1B inflam inh 7, HepG2 viability 7%, DT40 TDP1 no CPT 29% and TGFb inhibitor -1%.
Screening Cn1c(CNc2ccc(Cl)cc2)nnc1SCc1ccccc1 returned TDP1 inh 3%, DT40 TDP1 CPT -29%, IL-1B inflam inh inconclusive, HepG2 viability -27%, DT40 TDP1 no CPT -22% and TGFb inhibitor -11%.
For O=C(NNC(=O)c1cccnc1SCc1cccc([N+](=O)[O-])c1)c1ccccn1 the results were TDP1 inh 10%, DT40 TDP1 CPT 4.6µM*, IL-1B inflam inh 35, HepG2 viability -18%, DT40 TDP1 no CPT 2.6µM* and TGFb inhibitor inconclusive.
Screening O=C(CSCc1ccc(F)cc1)N1CCN(c2ccc(F)cc2)CC1 returned TDP1 inh 1%, DT40 TDP1 CPT inconclusive, IL-1B inflam inh -14, HepG2 viability -16%, DT40 TDP1 no CPT 13µM* and TGFb inhibitor inconclusive.
For CC(C)(C)N(Cc1cc2ccccc2[nH]c1=O)C(=O)c1cccc([N+](=O)[O-])c1 the results were TDP1 inh 3%, DT40 TDP1 CPT -23%, IL-1B inflam inh -13, HepG2 viability 2%, DT40 TDP1 no CPT -13% and TGFb inhibitor 2%.
Screening Cc1cc(=O)n2c3c(c4c(cc13)c(CN(C)C)cc(=O)n4C)OC2 returned DT40 TDP1 CPT 8.2µM*, IL-1B inflam inh -13, HepG2 viability -45%, DT40 TDP1 no CPT 6.5µM* and TGFb inhibitor -10%.
For Cc1cc(-c2ccc(C(C)C)c(S(=O)(=O)N3CCN(c4ccccn4)CC3)c2)on1 the results were TDP1 inh 4%, DT40 TDP1 CPT 18µM*, IL-1B inflam inh 18, HepG2 viability 10%, DT40 TDP1 no CPT 21µM* and TGFb inhibitor -18%.
`COC(=O)CC1C(=O)NC2CCCCC2N1C(=O)CCl` (stereo not given) gave TDP1 inh 5%, DT40 TDP1 CPT inconclusive, IL-1B inflam inh -62*, HepG2 viability -17%, DT40 TDP1 no CPT 15µM* and TGFb inhibitor 1%.
For Cn1c(SCC(=O)Nc2nc3ccccc3s2)ncc(C(=O)Nc2ccccc2)c1=O the results were TDP1 inh -8%, DT40 TDP1 CPT 0%, HepG2 viability -9%, DT40 TDP1 no CPT 1% and TGFb inhibitor 1%.
Screening Cn1c(=O)cc(OCC(=O)NCc2ccc(F)cc2Cl)c2ccccc21 returned TDP1 inh 1%, DT40 TDP1 CPT -26%, HepG2 viability -6%, DT40 TDP1 no CPT -26% and TGFb inhibitor 13%.
CC1(C)Cc2c(sc3c2c(=N)n(Cc2ccco2)c(=O)n3Cc2ccccc2)CO1 was read as TDP1 inh 5%, DT40 TDP1 CPT 18µM*, IL-1B inflam inh -23, HepG2 viability 5%, DT40 TDP1 no CPT inconclusive and TGFb inhibitor 27%.
For O=C(Nc1ccc(F)c(Cl)c1)c1cc(C2CCCCN2C(=O)CCc2ccccc2)on1 (stereo not given) the results were DT40 TDP1 CPT 15µM*, IL-1B inflam inh -20, HepG2 viability -26%, DT40 TDP1 no CPT inconclusive and TGFb inhibitor -24%.
Cc1ccc(CSCCNC(=O)CSc2ccccc2)cc1 was read as TDP1 inh 3%, DT40 TDP1 CPT 7%, IL-1B inflam inh -24, HepG2 viability 5%, DT40 TDP1 no CPT -24% and TGFb inhibitor 1%.
For COc1ccccc1C(=O)N/C(=C/c1ccco1)C(=O)Nc1cccc(C(=O)O)c1 the results were TDP1 inh 0%, DT40 TDP1 CPT 3%, IL-1B inflam inh -21, HepG2 viability 10%, DT40 TDP1 no CPT 11% and TGFb inhibitor 5%.
`O=C(NCc1ccccc1)C1CCCN(C(=O)NCc2ccccc2)C1` (stereo not given) gave TDP1 inh 3%, DT40 TDP1 CPT 1.5µM*, IL-1B inflam inh 2, HepG2 viability -2%, DT40 TDP1 no CPT 4% and TGFb inhibitor 8%.
For CCc1ccc2nc(N(CCCN(C)C)C(=O)c3ccc(S(=O)(=O)N4CCc5ccccc5C4)cc3)sc2c1 the results were TDP1 inh 3%, DT40 TDP1 CPT 5.2µM*, IL-1B inflam inh -84*, HepG2 viability -43%, DT40 TDP1 no CPT 5.2µM* and TGFb inhibitor -22%.
CCOC(=O)c1c(NC(=O)C2c3ccccc3Oc3ccccc32)sc(C(=O)N(CC)CC)c1C was read as TDP1 inh -11%, DT40 TDP1 CPT 18µM*, IL-1B inflam inh -19, HepG2 viability -1%, DT40 TDP1 no CPT 23µM* and TGFb inhibitor inconclusive.
Screening COc1ccc(-c2cc(NCc3ccc(C)cc3)n3cnnc3n2)cc1 returned TDP1 inh -2%, DT40 TDP1 CPT 15µM*, HepG2 viability -36%, DT40 TDP1 no CPT 13µM* and TGFb inhibitor inconclusive.
COC(=O)[C@H](Cc1ccccc1)NC(=O)O[C@H]1C(=O)c2cc(OC)ccc2O[C@@H]1c1ccc(OC)c(Br)c1 was read as TDP1 inh 7%.
For CCN(C(=O)Cn1c(=O)n(Cc2ccc3c(c2)OCO3)c(=O)c2ccc(C(=O)NC3CCCCC3)cc21)c1cccc(C)c1 the results were TDP1 inh 5%, DT40 TDP1 CPT 15µM*, HepG2 viability -27%, DT40 TDP1 no CPT 16µM* and TGFb inhibitor 3%.
For Oc1c(Cl)cc(Cl)cc1/C=N/Nc1ncc(Br)cn1 the results were TDP1 inh -1%, DT40 TDP1 CPT 1.2µM*, IL-1B inflam inh 10, HepG2 viability -13%, DT40 TDP1 no CPT 1.3µM* and TGFb inhibitor -15%.
CC(C)(C)c1ccc(OCCC(=O)Nc2cccc(S(=O)(=O)N3CCCC3)c2)cc1 was read as DT40 TDP1 CPT inconclusive, IL-1B inflam inh 2, HepG2 viability -28%, DT40 TDP1 no CPT inconclusive and TGFb inhibitor inconclusive.
For CC1CCN(c2ccc(NC(=S)NC(=O)c3ccc(-c4cccc([N+](=O)[O-])c4)o3)cc2)CC1 the results were TDP1 inh 4%, DT40 TDP1 CPT 11µM*, IL-1B inflam inh -15, HepG2 viability -26%, DT40 TDP1 no CPT 10µM* and TGFb inhibitor 13%.
`CC(C)c1ccc(CN(C)C(=O)c2ccc(S(=O)(=O)NCc3ccco3)cc2)cc1` gave TDP1 inh 2%[56.1 µM], DT40 TDP1 CPT 21µM*, IL-1B inflam inh 16, HepG2 viability -24%, DT40 TDP1 no CPT 21µM* and TGFb inhibitor inconclusive.
`COc1ccc(-c2cc(C(F)(F)F)nc(SCC(=O)N(C)Cc3ccccc3)n2)cc1` gave TDP1 inh -1%, DT40 TDP1 CPT 23µM*, HepG2 viability -6%, DT40 TDP1 no CPT inconclusive and TGFb inhibitor inconclusive.
`CCOC(=O)CC(=O)CSc1ncnc2c1nnn2-c1ccccc1` gave TDP1 inh 1%, DT40 TDP1 CPT 6%, IL-1B inflam inh 12, HepG2 viability -4%, DT40 TDP1 no CPT 0% and TGFb inhibitor -4%.

Screens (PubChem)
